These results are taken from PubChem BioAssay AID1159580 (chemical genetic matrix, 2015).

This assay can be described thus: chemical genetic growth profiling, strain panel (AID 1159580).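 Also: tested at 20 µM; growth read once vehicle control cultures reached saturation at 30 °C; 1 = growth at the plate median or of vehicle wells; lower values mean less growth of the strain.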 The following applies: S. cerevisiae deletion strains, growth OD.
Setting [1] is: locus YAL040C, strain CLN3, stronger effect = lower value.
[2] abbreviates: locus YCL061C, strain MRC1 (second series), stronger effect = lower value.
Setting [3] is: locus YDR363W, strain ESC2, stronger effect = lower value.
Setting [4] is: locus YER002W, strain NOP16, stronger effect = lower value.
[5] abbreviates: locus YJR075W, strain HOC1, stronger effect = lower value.
[6] abbreviates: locus YMR307W, strain GAS1, stronger effect = lower value.
Setting [7] is: locus YNL175C, strain NOP13, stronger effect = lower value.
The mark [8] stands for this setting: locus YNL197C, strain WHI3, stronger effect = lower value.
[9] abbreviates: locus YNL224C, strain SQS1, stronger effect = lower value.
[10] abbreviates: locus YNL322C, strain KRE1, stronger effect = lower value.
Setting [11] is: locus YOR083W, strain WHI5 (second series), stronger effect = lower value.
Where [12] appears, read: locus YPL241C, strain CIN2, stronger effect = lower value.
Setting [13] is: locus YPL055C, strain LGE1, stronger effect = lower value.

Screen size: about 5,500 compounds; about 2,000 (36%) were called active. Inconclusive results (about 18%) are left out. Some of the results follow. Values without a mark were called inactive. Rule as the data show it: active = normalized growth mostly below about 0.91 (no sharp cut-off); inconclusive = no clear call, values can overlap the other calls; inactive = mostly above about 0.92.

As to `CCCN1CCOC2c3cc(O)ccc3OCC21` (stereo not drawn), the normalized growth under setting [1] is 0.983; the normalized growth under setting [2] is 0.993; the normalized growth (locus YDR150W, strain NUM1, stronger effect = lower value) is 0.988; the normalized growth under setting [3] was 0.96; the normalized growth under setting [4] was 1; the normalized growth (locus YGR229C, strain SMI1, stronger effect = lower value) is 1.03. For the same molecule, the normalized growth is 1.01 under setting [5]; 1 (locus YMR263W, strain SAP30, stronger effect = lower value); 1.02 under setting [6]; 0.993 (locus YNL128W, strain TEP1, stronger effect = lower value); 0.984 under setting [7]; 0.975 under setting [8]. For the same molecule, the normalized growth is 1 under setting [9], 0.994 under setting [10], 0.983 under setting [11] and 0.998 under setting [12].
For `CCCN1CCc2cc(O)cc3c2[C@H]1Cc1ccc(O)c(O)c1-3`, the normalized growth runs as follows: under setting [1], 1.03; under setting [2], 0.779 (active); under setting [3], 0.922; under setting [4], 1.01; under setting [6], 0.771 (active); under setting [7], 1.01. The normalized growth is, setting by setting: under setting [8], 0.983; under setting [9], 1.01; under setting [10], 0.654 (active); under setting [11], 0.926; under setting [13], 0.553 (active).
Take `CN1CCc2cc(O)cc3c2[C@H]1Cc1ccc(O)c(O)c1-3`: the normalized growth is 0.844 (active) (locus YAL013W, strain DEP1, stronger effect = lower value); 1.06 under setting [1]; 0.794 (active) under setting [2]; 0.927 under setting [3]; 1 under setting [4]; 0.946 (locus YGR078C, strain PAC10, stronger effect = lower value). The normalized growth is, setting by setting: under setting [5], 0.492 (active); under setting [6], 0.798 (active); (locus YNL153C, strain GIM3, stronger effect = lower value) 0.902; under setting [7], 0.994; under setting [8], 1.02; under setting [9], 1.03. The normalized growth under setting [10] is 0.786 (active), the normalized growth under setting [11] was 0.912, the normalized growth under setting [13] was 0.575 (active) and the normalized growth under setting [12] is 0.876 (active).
